IL1B secr inh: qHTS for Inhibitors of Inflammasome Signaling: IL-1-beta AlphaLISA Primary Screen; THP-1 LPS/ATP IL-1B secretion, AlphaLISA, 16 h; active compounds read low; activity change, % at 57.5 µM; 4.7% of 360,000 active; AID 743279, 2014; in the data active = activity change below about -50%; inconclusive = mostly about -30% to -49%
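Secreted IL-1B measured by AlphaLISA bead assay after 16 h compound exposure of THP-1 cells; compounds (final up to 57.5 uM) added 1 h before LPS (250 ng/mL) and ATP (1.25 mM) stimulation; lower signal means less secretion.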
Giardia kill: Small Molecules that selectively kill Giardia lamblia: qHTS. Giardia lamblia trophozoite viability. activity change, % at 7.66 µM, hits read low. 0.15% of 340,000 active. AID 540267, 2011; in the data active = activity change below about -80%; inconclusive = between about -30% and that limit;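 note: parasites exposed to compound for two days anaerobically before the ATP read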
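Luminescence from cellular ATP indicates surviving trophozoites (100 cells/well) following 48 hrs anaerobic compound treatment at 37 deg C; signal develops 15-30 min at room temperature.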
ELG1 repair inh: qHTS screen for small molecules that inhibit ELG1-dependent DNA repair in human embryonic kidney (HEK293T) cells expressing luciferase-tagged ELG1; 2.3% of 330,000 active; Potency, µM (series often up to 46.1 µM), for the others: top-dose activity change, negative = inhibition, usual class: inhibitors; HEK293T ELG1-luciferase reporter, luminescence, 16 h; DNA damage induced by 5-fluorouridine; note: potency is the fitted concentration of half-maximal effect; nearly all actives have a fitted effect of over 55% in size
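Cells (2,000 per well) received 5-fluorouridine plus test compound or DMSO and were incubated 16 hr at 37 °C, 5% CO2. Luciferase activity was read by luminescence 30 min after ONE-Glo addition; signal suppression marked inhibition of damage-induced ELG1 function.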
TDP1 inh: qHTS Assay for Inhibitors of Tyrosyl-DNA Phosphodiesterase (TDP1). Potency, µM (highest dose often 130 µM), for the others: at the highest dose activity change, negative = inhibition, hits mostly inhibitors. Tyrosyl-DNA phosphodiesterase 1 (Homo sapiens), Q9NUW8. 0.28% of 350,000 active. recombinant TDP1, AlphaScreen DNA substrate cleavage; note: potency is the fitted concentration of half-maximal effect; nearly all actives have a fitted effect of over 40% in size
Target sequence (Q9NUW8 whole entry, looked up): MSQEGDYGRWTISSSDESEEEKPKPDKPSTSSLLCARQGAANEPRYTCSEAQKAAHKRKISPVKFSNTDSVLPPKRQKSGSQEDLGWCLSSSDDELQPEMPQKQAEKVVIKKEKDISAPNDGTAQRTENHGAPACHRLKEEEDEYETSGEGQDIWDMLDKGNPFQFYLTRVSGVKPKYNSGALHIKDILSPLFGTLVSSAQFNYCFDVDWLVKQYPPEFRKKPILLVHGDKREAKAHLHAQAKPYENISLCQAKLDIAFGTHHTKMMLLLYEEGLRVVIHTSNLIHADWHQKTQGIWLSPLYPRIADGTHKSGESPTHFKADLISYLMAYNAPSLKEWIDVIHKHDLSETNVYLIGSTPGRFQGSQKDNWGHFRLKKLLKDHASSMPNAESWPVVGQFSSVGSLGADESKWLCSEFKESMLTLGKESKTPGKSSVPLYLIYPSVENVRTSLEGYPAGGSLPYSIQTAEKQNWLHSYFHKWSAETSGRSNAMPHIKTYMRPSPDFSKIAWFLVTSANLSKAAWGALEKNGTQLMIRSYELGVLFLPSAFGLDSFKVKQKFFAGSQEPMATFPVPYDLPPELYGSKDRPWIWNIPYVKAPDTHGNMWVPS
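Recombinant human Tdp1 (E. coli-expressed, 1 nM final) preincubated with compounds 15 min at room temperature, then 5'-biotin/3'-phosphotyrosine-FITC DNA substrate (15 nM final) added for 5 min. AlphaScreen beads (10 ug/ml final) added 10 min; cleavage lowers signal.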
DT40 TDP1 no CPT: qHTS for Inhibitors of human tyrosyl-DNA phosphodiesterase 1 (TDP1): qHTS in cells in absence of CPT; AID 686978, 2013; DT40 Tdp1-/- hTDP1 cells, no CPT, ATP luminescence, 48 h; 15% of 420,000 active; Potency, µM (titrated, usually from 46.2 µM), for the others: at the highest dose activity change, negative = growth inhibition, usual class: inhibitors; note: potency is the fitted concentration of half-maximal effect; nearly all actives have a fitted effect of over 55% in size
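Cells were dispensed at 400 per well, compounds added by pin tool, plates incubated ≥48 hr at 37 °C, then CellTiter-Glo added for 30 min at room temperature before luminescence reading. Line: DT40 Tdp1-/- complemented with hTDP1; camptothecin omitted.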
DT40 TDP1 CPT: qHTS for Inhibitors of human tyrosyl-DNA phosphodiesterase 1 (TDP1): qHTS in cells in presence of CPT; chicken DT40 Tdp1-/-;hTDP1 cells + 20 nM CPT, ATP luminescence, 48 h; 12% of 420,000 active; AID 686979, 2013; Potency, µM (highest dose often 46.2 µM), inactives show at the top dose activity change, negative = growth inhibition, most hits filed as inhibitors; note: potency is the fitted concentration of half-maximal effect; nearly all actives have a fitted effect of over 55% in size
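Chicken DT40 Tdp1-/- cells stably complemented with human TDP1 were seeded at 400 cells/well in medium containing 20 nM camptothecin, exposed to pin-transferred compounds, and grown at 37 °C for at least 48 hr. Viability was read as ATP luminescence.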
Starred values were filed as active, the others as inactive; ? = inconclusive; nt = no result given; [ ] = dose if it differs, or a comment. An excerpt weighted towards active compounds, which were near 19% of everything screened. Unless noted, calls come from the whole dose curve; as a rule, active = well fitted curve in the direction sought with a large enough effect; inconclusive = small, poorly fitted or top-dose-only effect, or another doubt; inactive = no such curve, though single readings can be large; an effect the other way counts as inactive or inconclusive. % is set by controls: 0 for no effect and ±100 for the full control effect.

SMILES | IL1B secr inh | Giardia kill | ELG1 repair inh | TDP1 inh | DT40 TDP1 no CPT | DT40 TDP1 CPT
COC(=O)[C@]12CCCCC=C1N(CCC1=CCCCC1)C(=O)[C@H](CC(=O)NCc1cccc(C(F)(F)F)c1)C2 | ? | nt | nt | nt | 23µM* | ?
CC1=C(C(=O)N(C(C)C)C(C)C)CC(CC(=O)NCc2ccco2)C(=O)N1CCCN1CCCC1=O (stereo not given) | 7 | nt | nt | nt | 4% | 2%
O=C(Nc1ccccc1)OCCc1ccccc1 | -7 | nt | nt | nt | ? | -26%
O=c1c2ccccc2oc2cc(C#CC3(O)CCCCC3)ccc12 | -20 | ? | nt | nt | ? | ?
CCOCCn1c(SCc2ccc(C)cc2)nc2c1c(=O)[nH]c(=O)n2C | 23 | -8 | ? | 1% | ? | 13µM*
Cc1cc(C)c(NC(=O)Cn2c(=O)n(CCC(=O)N3CCc4ccccc4C3)c(=O)c3ccccc32)c(C)c1 | nt | nt | nt | 6% | 0.52µM* | 13µM*
O=C(COC(=O)c1ccc2ccccc2n1)c1ccccc1 | 12 | 12 | -10% | 5% | 6% | 2%
O=S(=O)(c1ccc(Cl)cc1)c1snnc1-c1ccccc1 | -115* | -13 | ? | 4% | 4.1µM* | 5.2µM*
O=C1C=C(c2cccc(O)c2)CCC1 | -3 | 5 | nt | nt | -1% | 2%
CCOc1ccc2nc(N3C(=O)/C(=C/c4ccccc4)NC3=S)sc2c1 | 20 | ? | ? | 8% | ? | 23µM*
O=C(Nc1nccs1)c1ccc2c(=O)n3c(nc2c1)CCCCC3 | 0 | 0 | ? | 0% | 16µM* | ?
Cc1cccc(-c2noc(-c3ccc(N4CCCC4)c([N+](=O)[O-])c3)n2)c1 | nt | nt | nt | 0% | ? | -21%
CCC(C)C(NC(=O)OC(C)(C)C)C(=O)NC(C(=O)N1CCCC1C(N)=O)C(C)CC (stereo not given) | 17 | 27 | 0% | -5% | ? | -22%
Cc1ccc2sc(N3CCN(C(=O)C4=COCCO4)CC3)nc2c1C | ? | 9 | 2% | 0% | ? | -28%
CCOC(=O)c1cc(-c2ccc(F)cc2)n(CCC(=O)NCCc2ccc(C)cc2)c1C | nt | nt | nt | 2% | 21µM* | ?
CCOC(=O)c1c(NC(=O)COc2cccc3c2CCN(Cc2ccc(F)cc2)C3=O)sc2c1CCC2 | nt | nt | -5% | 3% | nt | nt
Cc1ccc(NC2(c3nnnn3-c3c(C)cccc3C)CCCCC2)cc1 | -5 | -26 | -1% | 8% | 23µM* | ?
CCOc1ccccc1CNC(=O)C1CCCN(c2ncnc3onc(-c4ccc(F)cc4)c23)C1 (stereo not given) | nt | nt | nt | -3% | 21µM* | ?
NC(=O)c1ccccc1N/C=C/C(=O)c1ccc(Cl)cc1Cl | -55* | ? | ? | 2% | 18µM* | ?
COc1cccc(Cn2c(Oc3cccc(C)c3)nc3c2c(=O)n(C)c(=O)n3C)c1 | -16 | 10 | ? | 2% | 23µM* | 21µM*
